These results are taken from PubChem BioAssay AID770 (SRMLSC, 2007).

The whole screen tested about 3,300 compounds, of which fewer than 10 were called active.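 How the source made its calls: active means growth inhibition above 90% in viable cell count at a single dose; inactive means growth inhibition below 90%.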 These entries were drawn from the full list.

The experiment in a line: HT29 colon tumor cell growth inhibition, primary screen, imaging, high content imaging, 24 h, CellTiter-Glo (AID 770).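 On condensed nuclei: share of cells whose nuclear area falls below control median minus 1.5 SD.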 The conditions noted are these: HT29 cell number by imaging, at 10 µM, stronger effect = higher value; for condensed nuclei: measured here: percent cells with condensed nuclei. A general note: ATP-based viability assays read luminescence as a measure of living cells.

Where [1] appears, read: measured here: ATP CellTiter-Glo viability.

As for `Cc1c2ccncc2c(C)c2c1[nH]c1ccccc12`, the growth inhibition was 95.1% (active) and the condensed nuclei was determined as 18.1%. Also, the growth inhibition under setting [1] is 46.4%.

On to `CCOc1ccccc1-n1c(O)c(C=Nc2c(C)n(C)n(-c3ccccc3)c2=O)c(=O)[nH]c1=O`, for which the growth inhibition is 100% (active) and the condensed nuclei worked out at 5.62%. Under setting [1], the growth inhibition was -85.3%.

For `CCCCCCn1c(O)c(C=Nc2c(C)n(C)n(-c3ccccc3)c2=O)c(=O)[nH]c1=O`, the growth inhibition is -5.94% (inactive) and the condensed nuclei is 3.03%. Also, the growth inhibition under setting [1] came to -9.79%.

Take `CCCCCCn1c(O)c(C=NC2CCN(Cc3ccccc3)CC2)c(=O)[nH]c1=O`: the growth inhibition was 3.03% (inactive) and the condensed nuclei is 1.13%. For the same molecule, under setting [1], the growth inhibition came out at 23.3%.

Turning to `C=CCOC(=O)C1=C(C)OC(N)=C(C#N)[C@@]12C(=O)N(CC(N)=O)c1ccccc12`, the growth inhibition is 19% (inactive) and the condensed nuclei amounted to 5.52%. The growth inhibition under setting [1] was -1.1%.

Turning to `c1ccc2c(c1)[nH]c1cnccc12`, the growth inhibition is 36.4% (inactive) and the condensed nuclei came to 3.43%. For the same molecule, under setting [1], the growth inhibition was determined as 17.6%.

`Cn1c(O)c(C=NC2CCN(Cc3ccccc3)CC2)c(=O)n(C)c1=O`: the growth inhibition was 26.8% (inactive) and the condensed nuclei was determined as 6.67%. Under setting [1], the growth inhibition was 3.87%.

In the case of `C/C(Cl)=C/CC1(CN2CCCC2=O)C(=O)NC(=O)NC1=O`, the growth inhibition was -10.6% (inactive) and the condensed nuclei came to 2.87%. In addition, the growth inhibition under setting [1] is -8.34%.

On to `CN1CC[C@@]23CCCC[C@@H]2[C@@H]1Cc1ccc(O)cc13`, for which the growth inhibition is -3.31% (inactive) and the condensed nuclei came out at 4.84%. Further, under setting [1], the growth inhibition was -18.2%.

Regarding `Cc1c(N=Cc2c(O)n(CCc3ccccc3)c(=O)[nH]c2=O)c(=O)n(-c2ccccc2)n1C`, the growth inhibition was 23.4% (inactive) and the condensed nuclei is 7.53%. Under setting [1], the growth inhibition stood at 16.4%.
